Data from PubChem BioAssay AID463173 (ICCB-Longwood Screening Facility, Harvard Medical School, 2010).
Screen size: about 52,000 compounds; about 4,300 (8.3%) were called active. The entries come from a sample that favours actives as a whole. A number with no mark means an inactive call. No stated cut-off is given here; in the data, active means survival mostly below about 52% (no sharp cut-off); inactive means mostly above about 56%.

The compounds below were run on DeltatarO mutant (assay: growth inhibition of S. aureus wild type versus tarO mutant, primary screen, teichoic acid synthesis inhibitors, RN4220, OD600 (AID 463173)). Details: OD600, 18 h, hits give low values, screened at 18.75 µg/mL (by protocol).

In order of falling survival:
1. Nc1nonc1-c1nc2ccccc2n1CC(=O)Nc1ccc(F)cc1  169%
2. CCCc1ccc(-c2ccc(C(=O)Oc3ccc(Br)cc3)cc2)nc1  136%
3. Cn1c(=O)oc2cc(S(=O)(=O)N3CCCC(C(=O)NCc4ccc(F)cc4)C3)ccc21 (stereo not given)  131%
4. Cc1ccc(-n2nc(-c3ccccc3)c3cnc4cc5c(cc4c32)OCO5)cc1C  127%
5. FC(F)(F)c1ccc2c(c1)ncc1c(-c3ccccc3)nn(-c3ccccc3)c12  125%
6. Cc1c(/C=C(\C#N)C(=O)Nc2cccc(Cl)c2)c2ccccc2n1Cc1ccccc1Cl  123%
7. O=C(CCCn1c(=O)[nH]c2ccccc2c1=O)NCc1ccccc1Cl  123%
8. CN(C)C(=O)c1ccc(S(=O)(=O)NCc2ccc(Cl)cc2)s1  119%
9. COc1ccc(NS(=O)(=O)c2ccc3[nH]c4c(c3c2)CCCCC4)cc1  117%
10. COc1ccccc1C(=O)Nc1cc(-c2cccc(Br)c2)nn1-c1ccccc1  115%
11. CCNC1CC(=O)N(c2ccc(C(=O)OCC)cc2)C1=O (stereo not given)  112%
12. CNS(=O)(=O)c1cn(CC(=O)N2CCN(c3ccc(Cl)cc3)CC2)cc1S(=O)(=O)NC  106%
13. Cc1ccc(C)c(NC(=O)CSc2nnc3[nH]c(=O)cc(-c4ccccc4)n23)c1  105%
14. Cc1ccc(N2CCN(S(=O)(=O)c3ccc4[nH]c5c(c4c3)CCCCC5)CC2)c(C)c1  102%
15. Cc1cc(C)cc(-n2c(SCC(=O)Nc3ccccc3)nc3c(oc4ccccc43)c2=O)c1  101%
16. Cc1cc(C)nc(N(C#N)Cc2ccccc2)n1  100%
17. CCOc1ccc2ncc3c(-c4cccc(OC)c4)nn(-c4ccccc4)c3c2c1  100%
18. CCCNC(=O)c1cnc2sc(N3CCCCC3)nn2c1=O  99%
19. COc1ccccc1/C=C/C(=O)N1CCC(C(N)=O)CC1  99%
20. Cc1cc(OC(=O)c2cccs2)cc(OC(=O)c2cccs2)c1  99%
21. O=C(COC(=O)c1ccco1)Nc1cccc2ccccc12  97%
22. Cc1cc(C)cc(-n2cnc3cc(C(=O)NC4CCCCCC4)ccc32)c1  95%
23. COc1ccc(-c2nn(-c3ccc(C)c(Cl)c3)c3c2cnc2cc(OC)c(OC)cc23)cc1  94%
24. COc1ccc(CNc2ccc(C)c(C)c2)c(OC)c1OC  93%
25. CS(=O)(=O)NCc1ccc2c(c1)OCO2  92%
26. COC(=O)c1ccc(NS(=O)(=O)c2ccc3[nH]c4c(c3c2)CCCCC4)cc1  91%
27. COc1cc(C2c3c(-c4ccccc4O)n[nH]c3C(=O)N2Cc2ccncc2)ccc1O (stereo not given)  90%
28. N#C/C(=C\c1ccc(-c2ccccc2)o1)C(=O)Nc1ccccc1  90%
29. Cc1ccc(N2C(=O)CCSC23C(=O)N(Cc2ccc(F)cc2)c2ccccc23)cc1 (stereo not given)  90%
30. COc1ccc(-n2nc(-c3ccc(C)cc3)c3cnc4cc(F)c(F)cc4c32)cc1  88%
31. Cc1cc(C)n(CCC(=O)Nc2ccc(Cl)cc2)n1  87%
32. CCc1ccccc1NC(=O)Cn1c(-c2nonc2N)nc2ccccc21  86%
33. COC(=O)c1ccc(NC(=O)CSc2ccc(-c3cccs3)nn2)cc1  85%
34. COc1cccc(C2c3c(-c4ccccc4O)n[nH]c3C(=O)N2Cc2cccnc2)c1 (stereo not given)  84%
35. Cc1nnnn1CCC(=O)NC(C)c1ccccc1 (stereo not given)  84%
36. CCOC(=O)/C(C#N)=C\c1ccc(-c2cccc(C(F)(F)F)c2)o1  84%
37. CCN(C(=O)Cn1c(=O)n(Cc2ccccc2)c(=O)c2c1c1cc(OC)ccc1n2C)c1ccccc1  84%
38. Cc1ccc(NS(=O)(=O)c2ccc3[nH]c4c(c3c2)CCCCCC4)cc1  84%
39. Cc1ccc(CNS(=O)(=O)c2ccc3[nH]c4c(c3c2)CCCC4)cc1  84%
40. COc1ccc(CNC(=O)c2ccc3c(c2)N(Cc2ccccc2)C(=O)c2ccccc2S3(=O)=O)cc1  83%
41. CC(=O)c1ccc(NS(=O)(=O)c2ccc3[nH]c4c(c3c2)CCCC4)cc1  83%
42. Nc1nonc1-c1nc2ccccc2n1CCn1c(-c2nonc2N)nc2ccccc21  82%
43. COc1ccccc1OCC(=O)Nc1c(C(=O)c2ccc(C)cc2)oc2ccccc12  82%
44. COc1ccc(Cl)cc1NC(=O)CSc1nc2c([nH]c3ccccc32)c(=O)n1-c1ccccc1  81%
45. Cc1ccc(CNC(=O)c2ccc(N3Cc4ccccc4Oc4ncccc43)s2)cc1  81%
46. CCOc1ccc(-c2nn(-c3ccc(F)cc3)c3c2cnc2ccc(F)cc23)cc1  81%
47. COc1ccc(CNC(=O)CSc2ncc(S(=O)(=O)c3ccc(C)c(Cl)c3)c(=O)[nH]2)cc1  80%
48. Cc1ccc(C)c(N2CCN(S(=O)(=O)c3ccc4[nH]c5c(c4c3)CCCCC5)CC2)c1  80%
49. O=C(Cn1cc(SCc2ccc(F)cc2)c2ccccc21)N1CCCCC1  79%
50. Cc1ccc(NC(=O)/C(C#N)=C/c2ccc(C)o2)cc1  79%
51. NNC(=O)CNC(=O)c1cccs1  79%
52. CC(CNC(=O)c1ccc(CSc2nc3ccncc3n2Cc2ccccc2)cc1)c1ccccc1 (stereo not given)  78%
53. COc1ccc(NC(=O)/C(C#N)=C/c2ccc(C)o2)cc1  77%
54. COc1ccc(-c2nn(-c3ccc(C)cc3)c3c2cnc2ccc(C)cc23)cc1OC  76%
55. Cc1ccc(NC(=O)c2oc3ccc(S(=O)(=O)N(C)C4CCCCC4)cc3c2C)c(C)c1  73%
56. COc1ccc(S(=O)(=O)NCCc2sc3nc(-c4ccc(C)cc4)nn3c2C)cc1F  72%
57. Cc1ccc2c(c1)N(C(=O)N1CCC(C(=O)NC3CCCCCC3)CC1)CC(C)O2 (stereo not given)  72%
58. Cc1ccc(NS(=O)(=O)c2ccc3[nH]c4c(c3c2)CCCCCC4)cc1Cl  72%
59. CCCCNC(=O)CC1N=C2c3ccccc3N=C(SCC(=O)NCc3ccccc3Cl)N2C1=O (stereo not given)  72%
60. CCCCCc1ccc(-c2ccc(C(=O)Oc3ccc(C(=O)OC)cc3)cc2)nc1  71%
61. CCOC(=O)c1c(-c2cccs2)csc1NC(C)=O  69%
62. CNS(=O)(=O)c1cn(CC(=O)N2CCN(c3ccc(OC)cc3)CC2)cc1S(=O)(=O)NC  69%
63. Cc1ccc(-c2nn(-c3ccccc3)c3c2cnc2ccccc23)cc1C  68%
64. COc1ccc(NC(=O)CCN2CCN(c3cccc(Cl)c3)CC2)cc1  67%
65. Nc1nonc1-c1nc2ccccc2n1CC(=O)Nc1cccc(Cl)c1Cl  66%
66. COc1ccc(CNS(=O)(=O)c2ccc(C(=O)N(C)C)s2)cc1  66%
67. O=C(NCc1cccc(Cl)c1)c1cc2c(s1)-c1ccccc1SC2  64%
68. CCC(C)OC(=O)/C(C#N)=C\c1ccc(-c2cccc(C(F)(F)F)c2)o1 (stereo not given)  64%
69. COc1cc(NS(=O)(=O)c2ccc3[nH]c4c(c3c2)CCCCCC4)cc(OC)c1  64%
70. Cc1nc2ccc(NC(=O)C3CCCCC3)cc2c(=O)n1Cc1ccccc1  63%
71. O=S(=O)(NCc1ccc(F)cc1)c1ccc2[nH]c3c(c2c1)CCCCC3  61%
72. O=c1c2cc3c(cc2n(Cc2cccc(Cl)c2)c(=O)n1Cc1nc(-c2ccccc2)no1)OCO3  61%
73. COc1ccc(Cn2ccc3nc(C)c(C(=O)NCc4ccc(C)cc4)cc3c2=O)cc1  60%
74. CCOC(=O)c1ccc(-c2ccc(/C=C(\C#N)C(=O)Nc3ccc(OCC)cc3)o2)cc1  60%
75. Cc1cc(C)cc(NC(=O)Cn2cc(C(=O)c3cccs3)c3ccccc32)c1  60%
76. COc1ccc(-c2nc(SCC(=O)NC3CCCC3)c(-c3ccc(C)cc3)[nH]2)cc1OC  57%
77. COCCNc1oc(-c2ccc(OC)cc2)nc1C#N  54%
78. CCOC(=O)C(C)Nc1ncnc2onc(C)c12 (stereo not given)  53%
79. Nc1c(S(=O)(=O)Cc2ccccc2)sc2nc3c(cc12)CCCC3  49%

In the case of `NC(=O)Cn1c(-c2nonc2N)nc2ccccc21`, the survival is reported as 62% (active).
In the case of `Nc1nonc1-c1nc2ccccc2n1CC(=O)Nc1ccccc1C(=O)O`, the survival is reported as 45% (active).
In the case of `CNS(=O)(=O)c1cn(CC(=O)N2CCN(c3ccc(C(C)=O)cc3)CC2)cc1S(=O)(=O)NC`, the survival is reported as 37% (active).
In the case of `Cc1ccc(CNS(=O)(=O)c2ccc(C(=O)N(C)C)s2)cc1`, the survival is reported as -4% (active).
For `COc1ccc(CCN2C(=O)c3[nH]nc(-c4ccccc4O)c3C2c2ccc(OC)c(OC)c2)cc1` (stereo not given), the survival was 45% (active).
With `COc1ccc(CCN2C(=O)c3[nH]nc(-c4ccccc4O)c3C2c2ccc(O)c(OC)c2)cc1` (stereo not given) the survival was 30% (active).
`COc1cccc(C2c3c(-c4ccccc4O)n[nH]c3C(=O)N2CCc2ccc(OC)c(OC)c2)c1` (stereo not given) was tested, and the survival was 8% (active).
`CCCCOC(=O)c1ccc(NC(=O)/C(C#N)=C/c2ccc(-c3ccccc3)o2)cc1` was tested, and the survival was 32% (active).
In the case of `CCCCOC(=O)/C(C#N)=C/c1ccc(-c2cccc(C(F)(F)F)c2)o1`, the survival is reported as 46% (active).
For `CCCCOC(=O)c1ccc(NC(=O)/C(C#N)=C/c2ccc(C)o2)cc1`, the survival was 49% (active).
With `O=S(=O)(NCc1ccc(F)cc1)c1ccc2[nH]c3c(c2c1)CCCC3` the survival was -1% (active).
`COC(=O)c1ccc(NS(=O)(=O)c2ccc3[nH]c4c(c3c2)CCCC4)cc1` was tested, and the survival was 6% (active).
With `Cc1ccc(NS(=O)(=O)c2ccc3[nH]c4c(c3c2)CCCCCC4)cc1C` the survival was -1% (active).
In the case of `COc1ccc(NS(=O)(=O)c2ccc3[nH]c4c(c3c2)CCCCCC4)cc1`, the survival is reported as -2% (active).
With `Cc1ccc(C)c(N2CCN(S(=O)(=O)c3ccc4[nH]c5c(c4c3)CCCC5)CC2)c1` the survival was -2% (active).
With `Cc1cc(C(=O)c2cccs2)c(N)s1` the survival was 33% (active).
With `CCCCCc1ccc(-c2ccc(Br)cc2)nc1` the survival was -4% (active).
`COc1ccc2ncc3c(-c4ccccc4)nn(-c4ccc(C)c(C)c4)c3c2c1` was tested, and the survival was 18% (active).
With `COc1cc2ncc3c(-c4ccccc4)nn(-c4ccc(C)cc4)c3c2cc1OC` the survival was 47% (active).
With `CCc1ccc(-c2nn(-c3ccc(OC)cc3)c3c2cnc2ccc(OC)cc23)cc1` the survival was 14% (active).
In the case of `CCc1ccc2ncc3c(-c4ccccc4)nn(-c4ccccc4)c3c2c1`, the survival is reported as 5% (active).
